Compound activity deposited in PubChem BioAssay by several laboratories.
Compounds with a hit are over-represented: about 2.7% of the library has one in this group of screens.
ERb SRC1 inh: ER-beta (human) coactivator binding inhibition; hit rate 1.3% among 86,000; AID 633; Q92731; TR-FRET ER-beta LBD / SRC1-Cy5 peptide binding; receptor agonist-loaded with 1 µM estradiol; inhibition, % at 25.6 µM;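 active = compounds whose percent inhibition of the receptor-coactivator binding signal exceeds about 50% in the single-dose screen, limit read from the data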
Target sequence (Q92731 whole entry, looked up, the tested form may be a part): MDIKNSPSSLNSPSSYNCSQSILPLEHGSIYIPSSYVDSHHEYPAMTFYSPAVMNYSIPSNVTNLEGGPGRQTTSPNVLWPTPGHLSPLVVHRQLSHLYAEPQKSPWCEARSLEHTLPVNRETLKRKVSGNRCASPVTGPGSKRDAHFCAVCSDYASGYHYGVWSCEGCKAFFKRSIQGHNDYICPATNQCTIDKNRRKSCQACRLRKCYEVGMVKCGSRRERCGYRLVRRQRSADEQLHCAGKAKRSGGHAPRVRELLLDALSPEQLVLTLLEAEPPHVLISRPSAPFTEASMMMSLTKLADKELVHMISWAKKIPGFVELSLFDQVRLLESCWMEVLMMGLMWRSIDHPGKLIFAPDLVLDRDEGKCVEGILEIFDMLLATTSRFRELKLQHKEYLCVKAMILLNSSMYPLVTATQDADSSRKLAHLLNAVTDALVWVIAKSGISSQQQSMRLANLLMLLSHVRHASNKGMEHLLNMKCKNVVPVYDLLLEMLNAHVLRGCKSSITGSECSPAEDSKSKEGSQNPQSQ
ERa SRC1 pot: enhances coactivator binding to human estrogen receptor alpha; P03372; TR-FRET ERalpha-LBD/SRC-Cy5 coactivator binding, 2 h; 100 = basal binding, no effect; AID 639; coactivator binding (% of control), % at 25.6 µM; hit rate 1.3% among 86,000; in the data active = activity above about 200%;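 also: binding measured in presence of low estradiol as agonist stimulus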
MRP reversal: compounds reversing MRP-mediated drug resistance; H69AR cells + 2 uM doxorubicin, CellTiter-Glo, 72 h; differential viability (reversal), % at 10 µM; hit rate 0.04% among 85,000;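 active = viability drop by adding the cancer drug above about 55%, with treated viability meeting a 40% cutoff, limit read from the data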;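 also: larger differential means the compound sensitizes cells more to doxorubicin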
ERa SRC1 inh: ER-alpha (human) coactivator binding inhibition; P03372; TR-FRET ER-alpha LBD / SRC-1 peptide, estradiol-bound; inhibition, % at 25.6 µM; hit rate 1.7% among 86,000; in the data active = inhibition above about 50%
MRP-1 activ: activates MRP-1. H69AR cells + doxorubicin, viability rescue, CellTiter-Glo. viability increase, % at 10 µM. hit rate 0.61% among 140,000. AID 799;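 active = viability gain under doxorubicin at or above a set limit, the compound median plus 3 SD, cut at about 4.7% in these data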;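 also: MRP-1 overexpressing cells given doxorubicin 25 µM after compound pretreatment; 18-22 h compound pretreatment then 72 h with doxorubicin before readout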
Numbers stand for hits; 0 = inactive; - = no result shown; [ ] = remark or other dose.

SMILES	ERb SRC1 inh	ERa SRC1 pot	MRP reversal	ERa SRC1 inh	MRP-1 activ
CCOC(=O)C(C(C)=O)c1c(Br)c(O)c(O)c2c(C(=O)c3ccc(C)cc3)coc12 (centres undefined)	72[fluorescence artefact?]	0	0	0	0
CCCCOc1ccc(NC(=O)C2CC=CCC2C(=O)O)cc1 (centres undefined)	0	0	0	0	-
Cc1occc1-c1nnc(SCc2cc(=O)n3cc(Br)ccc3n2)n1C	52.8	0	0	61.1	0
CCOc1cc2[nH]c(=O)n(CC3CCC(C(=O)NC(C)CC)CC3)c(=O)c2cc1OCC (centres undefined)	0	0	0	0	-
CC(C)(C)c1ccccc1OCC(=O)Nc1ncn[nH]1	0	0	0	0	0
CN(C)c1ccc(NC(=O)N2CCOCC2)cc1	64[fluorescence artefact?]	0	0	0	0
CCc1nnc2n1N=C(c1ccc(-c3cc(Cl)ccc3Cl)o1)CS2	0	0	0	59	0
CCc1ccccc1N(C1=NCCCS1)S(=O)(=O)c1ccc(C(C)(C)C)cc1	-	-	-	-	0
NC1=NC(=O)/C(=C/c2cn(CCC(=O)O)nc2-c2ccc(Cl)cc2)S1	-	-	-	-	5.5
Cn1c2ccccc2n2c(=O)c(Cl)c(-c3ccccc3)c(C#N)c12	-	-	-	-	0
Cc1ccccc1NC(=O)CC1SC(=O)N(c2ccccc2)C1=O (centres undefined)	0	0	0	0	5.4
COc1ccc(S(=O)(=O)N(C)CC(=O)NCc2ccco2)cc1	0	0	0	0	0
CCCSc1nc2c(cnn2-c2ccc(C)cc2)c(=O)[nH]1	0	297.5[fluorescence artefact?]	0	0	0
COc1ccc(S(=O)(=O)N(Cc2ccccc2)Cc2nc3ccccc3c(=O)[nH]2)cc1	0	0	0	0	0
CCOC(=O)c1c(NC(=O)c2cc(C3CC3)on2)sc2c1CCCC2	0	0	0	0	-
Cc1cccc(NS(=O)(=O)c2ccc3c(c2)Cc2cc(S(=O)(=O)Nc4cccc(C)c4C)ccc2-3)c1C	-	-	-	-	0
Cc1oc(C)c2c(=O)ccc3c(c12)OC(N)=C(C#N)C3c1ccccc1 (centres undefined)	0	0	0	0	0
Clc1ccc(Cc2nc(-c3cccnc3)no2)cc1	-	-	-	-	0
O=C1c2ccccc2C(=O)C1c1ccnc2ccccc12	0	242	0	0	0
C=CCNC(=O)C(=O)NCCOc1ccccc1Cl	-	-	-	-	0
O=C(NNC(=O)c1cccnc1)Nc1cccc(Cl)c1Cl	-	-	-	-	0
O=C(Cc1ccccc1)Nc1cccc(N2C(=O)C=CC2=O)c1	-	-	-	-	0
O=C(CN1CCN(Cc2ccc(Cl)cc2)C1=O)NCCCN1CCOCC1	0	0	0	0	0
O=C(CSc1nnc(-c2ccccc2)n1Cc1ccccc1)N1CCOCC1	0	0	0	0	0
COc1ccc(-c2noc(CCCOc3ccccc3)n2)cc1OC	0	0	0	0	0
SMILES	ERb SRC1 inh	ERa SRC1 pot	MRP reversal	ERa SRC1 inh	MRP-1 activ
COc1ccc(-c2nnc(Nc3nc4c(OC)cccc4s3)o2)cc1	73[fluorescence artefact?]	0	0	77[fluorescence artefact?]	0
O=C1CC(N2CCC(c3nc4ccccc4o3)CC2)C(=O)N1c1cc(Cl)cc(Cl)c1 (centres undefined)	0	0	0	0	8.2
O=C(CNC(=O)C1CCCCC1)Nc1cc(Cl)ccc1Cl	-	-	-	-	0
COc1cc(C(=O)NCC(=O)N/N=C(/C)c2cccs2)cc(OC)c1OC	-	-	-	-	0
CCN(CC)c1ccc(-c2nnc(SCC(=O)Nc3ccccc3C#N)n2-c2ccccc2)cc1	0	0	0	52[fluorescence artefact?]	0
Clc1ccc(OCc2nnnn2-c2ccccc2)cc1	-	-	-	-	7.3
Oc1ccccc1-c1nnc(SCCN2CCOCC2)n1Cc1ccccc1	59.4	0	0	0	0
O=[N+]([O-])c1ccc(O)c(/C=N/n2cnc3ccccc32)c1	-	-	-	-	5.2
COc1ccc(C(N)CCc2ccc(C)o2)cc1 (centres undefined)	74.1	0	0	95.1[fluorescence artefact?]	0
COc1ccc(CN2CCn3ncc(C(=O)Nc4cc(C)cc(C)c4)c3C2=O)cc1	0	252[fluorescence artefact?]	0	0	0
CC(=O)c1c(C)[nH]c(C(=O)OCC(=O)Nc2ccc(Cl)cc2[N+](=O)[O-])c1C	-	-	-	-	0
O=C(NCc1ccc(F)cc1)c1noc2c1CCCC2	0	0	0	0	4.9
CCSc1nc2c(cnn2-c2ccc(C)cc2)c(=O)[nH]1	0	628.1	0	0	0
CCOc1ccc(NC(=O)CC(c2ccccc2)c2ccc(F)cc2)cc1 (centres undefined)	-	-	-	-	0
Cc1ccc2c(c1)c(=O)c1c3n2CCN(C(=O)CCl)C3CC1 (centres undefined)	72.3	0	0	82.7[fluorescence artefact?]	0
COc1cc(C)c(S(=O)(=O)NCc2ccc3c(c2)OCO3)cc1C	0	0	0	66	0
CC1=C(C(=O)OC(C)(C)C)C(c2cccs2)NC(=O)N1 (centres undefined)	-	-	-	-	0
Cc1ccc(Cn2c(=S)[nH]c3ccc(N4CCOCC4)cc3c2=O)o1	51.5[fluorescence artefact?]	0	0	0	0
COC(=O)c1ccc(C(=O)OC)c(NC(=O)c2ocnc2C)c1	0	0	0	0	-
NC(=O)c1cc(-c2ccccc2)sc1NC(=O)CN1CCCCC1	-	-	-	-	0
Cc1ccc(C)c2[nH]c(=O)c(C(c3nnnn3Cc3ccco3)N3CCc4ccccc4C3)cc12 (centres undefined)	0	220[fluorescence artefact?]	0	0	0
Cc1cc(-c2nn3c(-c4ccccc4)nnc3s2)c2ccccc2n1	0	0	0	73	0
c1ccc(Cc2nnc3sc(-c4ccco4)nn23)cc1	59	0	0	64[fluorescence artefact?]	0
O=C(CSc1nnc(-c2ccco2)c(-c2ccco2)n1)Nc1ccccc1	86.2[fluorescence artefact?]	0	0	84.2[fluorescence artefact?]	0
CCOc1ccc(-n2nc(C(=O)N3CCOCC3)c3ccccc3c2=O)cc1	0	0	0	0	-
SMILES	ERb SRC1 inh	ERa SRC1 pot	MRP reversal	ERa SRC1 inh	MRP-1 activ
Fc1ccc(NC(=S)NC23CN4CN(CN(C4)C2)C3)cc1	-	-	-	-	0
CCOC(=O)c1cc(C#N)c(SCc2ccc(C#N)cc2)nc1C	66[fluorescence artefact?]	252[fluorescence artefact?]	0	72[fluorescence artefact?]	0
COc1ccc2c(c1)c1nc3ccccc3nc1n2CCCN1C(=O)c2ccccc2C1=O	-	-	-	-	0
c1ccc(OCc2nn3c(-c4n[nH]c5c4CCC5)nnc3s2)cc1	61[fluorescence artefact?]	0	0	67[fluorescence artefact?]	-
CC(NC(=O)Cc1ccccc1)c1cc2c(cc1Br)OCCCO2 (centres undefined)	-	-	-	-	0
COCCN=C1Sc2nc3ccc(C)cc3cc2CN1Cc1ccco1	-	-	-	-	0
COc1ccc(C(=O)c2ccc(OC)c3cccc(O)c23)cc1OC	0	0	0	0	0
Cc1ccc2nc(SCC(=O)Nc3cccc([N+](=O)[O-])c3)[nH]c2c1	-	-	-	-	0
